Publication PMC12820563, “FoxP3 forms a head-to-head dimer in vivo and stabilizes its multimerization on adjacent microsatellites”
Whole data set: some 16,000 sequences, median “rpm ratio (pull-down/input)” near 0.94, cut for the highest 2% near 1.7. What follows is part of a selection rich in the highest values, with near analogues and random picks from the rest.

Biological target: T1, MBP-FoxP1dN (Mus musculus, UniProt P58462 326-579)
T1 sequence: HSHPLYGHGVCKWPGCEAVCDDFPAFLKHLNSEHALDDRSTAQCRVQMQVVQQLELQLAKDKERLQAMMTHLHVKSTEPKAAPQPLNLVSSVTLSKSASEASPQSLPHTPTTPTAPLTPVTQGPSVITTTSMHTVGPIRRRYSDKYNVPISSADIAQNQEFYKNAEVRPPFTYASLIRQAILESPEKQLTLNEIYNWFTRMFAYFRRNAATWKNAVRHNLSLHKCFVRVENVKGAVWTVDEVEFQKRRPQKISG
Test: PD-seq (MBP pull-down with sequencing); 20 mM Tris-HCl pH 7.5, 100 mM NaCl, 1.5 mM MgCl2, 0.4 uM protein, 0.1 uM dsDNA library, 30 min, room temperature, amylose pull-down; high values mean tight binding
Conditions: protein: recombinant; tags: His6-MBP; chain copies: 2; dsDNA, one strand shown
Outline: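 Protein and DNA were mixed at 0.4 µM and 0.1 µM and held for 30 min at room temperature in Tris pH 7.5 buffer with NaCl and MgCl2; the protein was a His6-MBP-tagged, N-terminally truncated mouse FoxP3 or FoxP1 fragment from E. coli, and the DNA a Klenow-filled double-stranded degenerate library. Amylose resin captured the complexes, which were washed three times. Binding is read as reads-per-million enrichment of pull-down versus input after Illumina sequencing, with replicates pooled.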

Sequence	binding signal
GATGATTGTTCTCCCAGCTGATGAATTACAACAATCGAGTAAACAAATTTTCCTAATCTTTCTGTTCAAGCGCCATCTAC	2.1 RPM ratio (pull-down/input)
GATGATTGTTCTCCCAGCTGATGAATTATTGCAATCGAGTAAACAAATTTTCCTAATCTTTCTGTTCAAGCGCCATCTAC	1.49 RPM ratio (pull-down/input)
GATGATTGTTCTCCCAGCTGATGAATTCTTCATCTCGAGTAAACAAATTTTCCTAATCTTTCTGTTCAAGCGCCATCTAC	0.813 RPM ratio (pull-down/input)
GATGATTGTTCTCCCAGCTGATGAATTGGACTATTCGAGTAAACAAATTTTCCTAATCTTTCTGTTCAAGCGCCATCTAC	0.893 RPM ratio (pull-down/input)
GATGATTGTTCTCCCAGCTGATGAATTAAGCTTATCGAGTAAACAAATTTTCCTAATCTTTCTGTTCAAGCGCCATCTAC	1.03 RPM ratio (pull-down/input)
GATGATTGTTCTCCCAGCTGATGAATTTTACGTATCGAGTAAACAAATTTTCCTAATCTTTCTGTTCAAGCGCCATCTAC	0.962 RPM ratio (pull-down/input)
GATGATTGTTCTCCCAGCTGATGAATTTATTTCATCGAGTAAACAAATTTTCCTAATCTTTCTGTTCAAGCGCCATCTAC	1.16 RPM ratio (pull-down/input)
GATGATTGTTCTCCCAGCTGATGAATTTCAAAGTTCGAGTAAACAAATTTTCCTAATCTTTCTGTTCAAGCGCCATCTAC	0.792 RPM ratio (pull-down/input)
GATGATTGTTCTCCCAGCTGATGAATTCCTAACATCGAGTAAACAAATTTTCCTAATCTTTCTGTTCAAGCGCCATCTAC	1.04 RPM ratio (pull-down/input)
GATGATTGTTCTCCCAGCTGATGAATTGTTGGTTTCGAGTAAACAAATTTTCCTAATCTTTCTGTTCAAGCGCCATCTAC	1.89 RPM ratio (pull-down/input)
GATGATTGTTCTCCCAGCTGATGAATTCGTCTCTTCGAGTAAACAAATTTTCCTAATCTTTCTGTTCAAGCGCCATCTAC	0.871 RPM ratio (pull-down/input)
GATGATTGTTCTCCCAGCTGATGAATTGATGATGTCGAGTAAACAAATTTTCCTAATCTTTCTGTTCAAGCGCCATCTAC	1.39 RPM ratio (pull-down/input)
GATGATTGTTCTCCCAGCTGATGAATTATCTTTCTCGAGTAAACAAATTTTCCTAATCTTTCTGTTCAAGCGCCATCTAC	0.948 RPM ratio (pull-down/input)
GATGATTGTTCTCCCAGCTGATGAATTGTTTGATTCGAGTAAACAAATTTTCCTAATCTTTCTGTTCAAGCGCCATCTAC	1.33 RPM ratio (pull-down/input)
GATGATTGTTCTCCCAGCTGATGAATTCTTAATATCGAGTAAACAAATTTTCCTAATCTTTCTGTTCAAGCGCCATCTAC	1.08 RPM ratio (pull-down/input)
GATGATTGTTCTCCCAGCTGATGAATTGGGGACCTCGAGTAAACAAATTTTCCTAATCTTTCTGTTCAAGCGCCATCTAC	0.742 RPM ratio (pull-down/input)
GATGATTGTTCTCCCAGCTGATGAATTGTTGTCGTCGAGTAAACAAATTTTCCTAATCTTTCTGTTCAAGCGCCATCTAC	2.33 RPM ratio (pull-down/input)
GATGATTGTTCTCCCAGCTGATGAATTGTTTGGGTCGAGTAAACAAATTTTCCTAATCTTTCTGTTCAAGCGCCATCTAC	1.79 RPM ratio (pull-down/input)
GATGATTGTTCTCCCAGCTGATGAATTCTCTGTATCGAGTAAACAAATTTTCCTAATCTTTCTGTTCAAGCGCCATCTAC	0.938 RPM ratio (pull-down/input)
GATGATTGTTCTCCCAGCTGATGAATTGTTATTGTCGAGTAAACAAATTTTCCTAATCTTTCTGTTCAAGCGCCATCTAC	3.45 RPM ratio (pull-down/input)
GATGATTGTTCTCCCAGCTGATGAATTTTTGCTTTCGAGTAAACAAATTTTCCTAATCTTTCTGTTCAAGCGCCATCTAC	1.83 RPM ratio (pull-down/input)
GATGATTGTTCTCCCAGCTGATGAATTTTGTTTGTCGAGTAAACAAATTTTCCTAATCTTTCTGTTCAAGCGCCATCTAC	2.66 RPM ratio (pull-down/input)

Sequence	binding signal
GATGATTGTTCTCCCAGCTGATGAATTTCCAATATCGAGTAAACAAATTTTCCTAATCTTTCTGTTCAAGCGCCATCTAC	1.02 RPM ratio (pull-down/input)
GATGATTGTTCTCCCAGCTGATGAATTCAGGTTGTCGAGTAAACAAATTTTCCTAATCTTTCTGTTCAAGCGCCATCTAC	1 RPM ratio (pull-down/input)
GATGATTGTTCTCCCAGCTGATGAATTGTTATGTTCGAGTAAACAAATTTTCCTAATCTTTCTGTTCAAGCGCCATCTAC	2.01 RPM ratio (pull-down/input)
GATGATTGTTCTCCCAGCTGATGAATTCCGACACTCGAGTAAACAAATTTTCCTAATCTTTCTGTTCAAGCGCCATCTAC	0.88 RPM ratio (pull-down/input)
GATGATTGTTCTCCCAGCTGATGAATTGCGTGCCTCGAGTAAACAAATTTTCCTAATCTTTCTGTTCAAGCGCCATCTAC	1.09 RPM ratio (pull-down/input)
GATGATTGTTCTCCCAGCTGATGAATTACCAATATCGAGTAAACAAATTTTCCTAATCTTTCTGTTCAAGCGCCATCTAC	1.79 RPM ratio (pull-down/input)
GATGATTGTTCTCCCAGCTGATGAATTGCCTATGTCGAGTAAACAAATTTTCCTAATCTTTCTGTTCAAGCGCCATCTAC	0.918 RPM ratio (pull-down/input)
GATGATTGTTCTCCCAGCTGATGAATTGACATCCTCGAGTAAACAAATTTTCCTAATCTTTCTGTTCAAGCGCCATCTAC	1.19 RPM ratio (pull-down/input)
GATGATTGTTCTCCCAGCTGATGAATTCGCATAATCGAGTAAACAAATTTTCCTAATCTTTCTGTTCAAGCGCCATCTAC	1.22 RPM ratio (pull-down/input)
GATGATTGTTCTCCCAGCTGATGAATTTGTTATATCGAGTAAACAAATTTTCCTAATCTTTCTGTTCAAGCGCCATCTAC	1.5 RPM ratio (pull-down/input)
GATGATTGTTCTCCCAGCTGATGAATTATCTGAATCGAGTAAACAAATTTTCCTAATCTTTCTGTTCAAGCGCCATCTAC	0.99 RPM ratio (pull-down/input)
GATGATTGTTCTCCCAGCTGATGAATTCTTTTATTCGAGTAAACAAATTTTCCTAATCTTTCTGTTCAAGCGCCATCTAC	1.13 RPM ratio (pull-down/input)
GATGATTGTTCTCCCAGCTGATGAATTCTGTACATCGAGTAAACAAATTTTCCTAATCTTTCTGTTCAAGCGCCATCTAC	1.09 RPM ratio (pull-down/input)
GATGATTGTTCTCCCAGCTGATGAATTGTCACATTCGAGTAAACAAATTTTCCTAATCTTTCTGTTCAAGCGCCATCTAC	1.2 RPM ratio (pull-down/input)
GATGATTGTTCTCCCAGCTGATGAATTTTTCATCTCGAGTAAACAAATTTTCCTAATCTTTCTGTTCAAGCGCCATCTAC	0.937 RPM ratio (pull-down/input)
GATGATTGTTCTCCCAGCTGATGAATTGAGGTAGTCGAGTAAACAAATTTTCCTAATCTTTCTGTTCAAGCGCCATCTAC	0.86 RPM ratio (pull-down/input)
GATGATTGTTCTCCCAGCTGATGAATTGCTGATTTCGAGTAAACAAATTTTCCTAATCTTTCTGTTCAAGCGCCATCTAC	1.31 RPM ratio (pull-down/input)
GATGATTGTTCTCCCAGCTGATGAATTGTTTTACTCGAGTAAACAAATTTTCCTAATCTTTCTGTTCAAGCGCCATCTAC	1.42 RPM ratio (pull-down/input)
GATGATTGTTCTCCCAGCTGATGAATTTCCGAGGTCGAGTAAACAAATTTTCCTAATCTTTCTGTTCAAGCGCCATCTAC	0.721 RPM ratio (pull-down/input)
GATGATTGTTCTCCCAGCTGATGAATTTTTTTATTCGAGTAAACAAATTTTCCTAATCTTTCTGTTCAAGCGCCATCTAC	0.953 RPM ratio (pull-down/input)
GATGATTGTTCTCCCAGCTGATGAATTATTTTTATCGAGTAAACAAATTTTCCTAATCTTTCTGTTCAAGCGCCATCTAC	1.4 RPM ratio (pull-down/input)
GATGATTGTTCTCCCAGCTGATGAATTAACAACATCGAGTAAACAAATTTTCCTAATCTTTCTGTTCAAGCGCCATCTAC	2.17 RPM ratio (pull-down/input)

Sequence	binding signal
GATGATTGTTCTCCCAGCTGATGAATTAATTATTTCGAGTAAACAAATTTTCCTAATCTTTCTGTTCAAGCGCCATCTAC	1.12 RPM ratio (pull-down/input)
GATGATTGTTCTCCCAGCTGATGAATTCCAGGCTTCGAGTAAACAAATTTTCCTAATCTTTCTGTTCAAGCGCCATCTAC	0.758 RPM ratio (pull-down/input)
GATGATTGTTCTCCCAGCTGATGAATTGGATAGCTCGAGTAAACAAATTTTCCTAATCTTTCTGTTCAAGCGCCATCTAC	0.85 RPM ratio (pull-down/input)
GATGATTGTTCTCCCAGCTGATGAATTTGTTTAGTCGAGTAAACAAATTTTCCTAATCTTTCTGTTCAAGCGCCATCTAC	2.24 RPM ratio (pull-down/input)
GATGATTGTTCTCCCAGCTGATGAATTGACCATGTCGAGTAAACAAATTTTCCTAATCTTTCTGTTCAAGCGCCATCTAC	0.875 RPM ratio (pull-down/input)
GATGATTGTTCTCCCAGCTGATGAATTTACCTACTCGAGTAAACAAATTTTCCTAATCTTTCTGTTCAAGCGCCATCTAC	1.24 RPM ratio (pull-down/input)
GATGATTGTTCTCCCAGCTGATGAATTTTTGGTGTCGAGTAAACAAATTTTCCTAATCTTTCTGTTCAAGCGCCATCTAC	0.926 RPM ratio (pull-down/input)
GATGATTGTTCTCCCAGCTGATGAATTACCAGGTTCGAGTAAACAAATTTTCCTAATCTTTCTGTTCAAGCGCCATCTAC	0.873 RPM ratio (pull-down/input)
GATGATTGTTCTCCCAGCTGATGAATTGCTATGTTCGAGTAAACAAATTTTCCTAATCTTTCTGTTCAAGCGCCATCTAC	1.24 RPM ratio (pull-down/input)
GATGATTGTTCTCCCAGCTGATGAATTTGATAGCTCGAGTAAACAAATTTTCCTAATCTTTCTGTTCAAGCGCCATCTAC	0.868 RPM ratio (pull-down/input)
GATGATTGTTCTCCCAGCTGATGAATTATTTTGGTCGAGTAAACAAATTTTCCTAATCTTTCTGTTCAAGCGCCATCTAC	1.35 RPM ratio (pull-down/input)
GATGATTGTTCTCCCAGCTGATGAATTATGAATATCGAGTAAACAAATTTTCCTAATCTTTCTGTTCAAGCGCCATCTAC	1.07 RPM ratio (pull-down/input)
GATGATTGTTCTCCCAGCTGATGAATTACATGGTTCGAGTAAACAAATTTTCCTAATCTTTCTGTTCAAGCGCCATCTAC	1.12 RPM ratio (pull-down/input)
GATGATTGTTCTCCCAGCTGATGAATTCGGGGCCTCGAGTAAACAAATTTTCCTAATCTTTCTGTTCAAGCGCCATCTAC	0.744 RPM ratio (pull-down/input)
GATGATTGTTCTCCCAGCTGATGAATTGTTTTCTTCGAGTAAACAAATTTTCCTAATCTTTCTGTTCAAGCGCCATCTAC	2.03 RPM ratio (pull-down/input)
GATGATTGTTCTCCCAGCTGATGAATTATTAGTATCGAGTAAACAAATTTTCCTAATCTTTCTGTTCAAGCGCCATCTAC	1.46 RPM ratio (pull-down/input)
GATGATTGTTCTCCCAGCTGATGAATTACCCATATCGAGTAAACAAATTTTCCTAATCTTTCTGTTCAAGCGCCATCTAC	1.07 RPM ratio (pull-down/input)
GATGATTGTTCTCCCAGCTGATGAATTCGGGATTTCGAGTAAACAAATTTTCCTAATCTTTCTGTTCAAGCGCCATCTAC	0.851 RPM ratio (pull-down/input)
GATGATTGTTCTCCCAGCTGATGAATTTTTGGTATCGAGTAAACAAATTTTCCTAATCTTTCTGTTCAAGCGCCATCTAC	1.09 RPM ratio (pull-down/input)
GATGATTGTTCTCCCAGCTGATGAATTGTCTTCTTCGAGTAAACAAATTTTCCTAATCTTTCTGTTCAAGCGCCATCTAC	1.05 RPM ratio (pull-down/input)
GATGATTGTTCTCCCAGCTGATGAATTGCAATGTTCGAGTAAACAAATTTTCCTAATCTTTCTGTTCAAGCGCCATCTAC	1.42 RPM ratio (pull-down/input)
